For 13 compounds, outcome and AC50 results are on record in PubChem BioAssay (EPA / NIEHS).

A short description of test [1]: CEETOX_H295R_11DCORT: CeeTox H295R High-throughput Steroidogenesis Assay for 11-Deoxycortisol (11DCORT) (AID 2283432). Particulars: actives raise or lower the signal. The gist of the method: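 Adrenal carcinoma line H295R, run per OECD 456 with minor changes, was forskolin-stimulated (10 uM, 48 h) before a 48 h chemical exposure at 0.1% DMSO. Secreted 11-deoxycortisol was quantified by HPLC-MS/MS.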

Test [2] is described as follows: CEETOX_H295R_OHPROG: CeeTox H295R High-throughput Steroidogenesis Assay for OH-Progesterone (OHPROG) (AID 2283435).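 For AC50: human adrenal H295R cells primed 48 h with 10 µM forskolin; 17alpha-hydroxyprogesterone secreted into medium measured by HPLC-MS/MS.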 As to conditions: actives raise or lower the signal. The gist of the method: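 H295R, 10 uM forskolin prestim 48 h; cmpd in 0.1% DMSO 48 h; medium MTBE-extracted, HPLC-MS/MS for OH-progesterone; 7-pt std curve; bidirectional fit vs DMSO; MTT viability, chemicals diluted until viability >/=70%.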

Test [3] in a line: CEETOX_H295R_CORTIC: CeeTox H295R High-throughput Steroidogenesis Assay for Corticosterone (CORTIC) (AID 2283437).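 For AC50: human H295R adrenal cells prestimulated with forskolin before chemical exposure.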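 Note: corticosterone secreted into medium quantified by mass spectrometry.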 As to conditions: actives raise or lower the signal. In a few lines:
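Corticosterone secreted into medium is measured by reverse-phase HPLC with tandem MS following liquid-liquid extraction. Cells are forskolin-stimulated (10 uM, 48 h) before 48 h test exposure; activity fitted in both directions against DMSO.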

The nature of test [4]: CEETOX_H295R_CORTISOL: CeeTox H295R High-throughput Steroidogenesis Assay for Cortisol (AID 2283438).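 Note: cortisol secreted into medium quantified by LC-MS/MS.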 Particulars: actives raise or lower the signal. In a few lines:
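Forskolin 10 uM 48 h prestim → test cmpd in DMSO (0.1% final) 48 h → medium MTBE-extracted → LC-MS/MS cortisol vs 7-pt std curve. Gain/loss of signal fitted vs DMSO. MTT viability in same wells.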

Test [5] is described as follows: CEETOX_H295R_DOC: CeeTox H295R High-throughput Steroidogenesis Assay for DOC (AID 2283439). As to conditions: actives raise or lower the signal. In a few lines:
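Readout: 11-deoxycorticosterone in culture medium by reverse-phase C18 HPLC with ESI+ tandem MS after MTBE extraction. Cells: H295R, forskolin-primed (10 uM, 48 h), chemical-treated 48 h; DMSO 0.1% final. Activity fitted bidirectionally versus DMSO.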

Test [6] is described as follows: CEETOX_H295R_ESTRADIOL: CeeTox H295R High-throughput Steroidogenesis Assay for Estradiol (AID 2283440).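 Note: estradiol secreted into medium quantified by LC-MS/MS after dansyl derivatisation.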 As to conditions: actives raise or lower the signal. In a few lines: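 Following OECD 456 with minor changes, H295R cells received 10 uM forskolin for 48 h and then test chemical for 48 h. Hormone output was read by HPLC-MS/MS, with cytotoxic concentrations diluted until MTT viability reached ≥70%.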

Test [7] can be described thus: CEETOX_H295R_ESTRONE: CeeTox H295R High-throughput Steroidogenesis Assay for Estrone (AID 2283441).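 For AC50: human adrenal H295R cells prestimulated with forskolin for two days.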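 Note: estrone secreted into medium measured by LC-MS/MS after dansyl derivatization.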 As to conditions: actives raise or lower the signal. The gist of the method:
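H295R cells prestimulated 48 h with 10 uM forskolin, then exposed 48 h to chemicals in 0.1% DMSO final; estrone in medium extracted with MTBE, dansyl-derivatized, quantified by HPLC-MS/MS; bidirectional fitting versus DMSO, viability by MTT.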

Test [8] can be described thus: CEETOX_H295R_PROG: CeeTox H295R High-throughput Steroidogenesis Assay for Progesterone (PROG) (AID 2283442).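 For AC50: human H295R adrenal cells primed with 10 µM forskolin before dosing; progesterone secreted into medium by H295R cells measured by HPLC-MS/MS.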 Particulars: actives raise or lower the signal. In a few lines: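 Adrenal H295R line, forskolin-stimulated (10 uM, 48 h) before dosing. 48 h exposure, 0.1% DMSO vehicle. Secreted progesterone by reverse-phase HPLC with ESI+ MS/MS quantification; DMSO-normalised bidirectional curve fit.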

Test [9] addresses Peroxisome proliferator-activated receptor gamma (Homo sapiens) (UniProt P37231). Put plainly: OT_PPARg_PPARgSRC1_0480: Odyssey Thera (OT) 8-hour Protein-Complementation Assay for Peroxisome Proliferator-activated Receptor Gamma / SRC-1 Co-activator (AID 2283387; active = hit-call score of the fitted dose curve at least 0.9, where 1 is the maximum;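 note: nuclear to cytoplasmic split Venus YFP fluorescence ratio reporting PPARg SRC-1 interaction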). In a few lines: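 Protein-fragment complementation in HEK293T: Venus YFP halves (residues 1-158, 159-239, mutated to IFP1/IFP2) fused to PPARg/SRC-1. 8 h exposure; N/C ratio at 488 nm; DMSO negative control.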

Test [10] shares this target. As to the kind of experiment: OT_PPARg_PPARgSRC1_1440: Odyssey Thera (OT) 24-hour Protein-Complementation Assay for Peroxisome Proliferator-activated Receptor Gamma/ SRC-1 Co-activator (AID 2283388; active = hit-call score of the fitted dose curve at least 0.9, where 1 is the maximum;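 note: nuclear to cytoplasmic ratio of reconstituted Venus YFP fluorescence in fixed imaged cells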). In a few lines: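 Transient HEK293T, YFP fragments 1-158/159-239 (mutant IFP1/IFP2) fused to PPARg/SRC-1; 24 h dosing; fix 4% formaldehyde, Draq5; Opera imaging 488/635 nm; N/C ratio, gain vs DMSO.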

The target in test [11] is Retinoic acid receptor RXR-alpha (Homo sapiens) (UniProt P19793). Put plainly: OT_NURR1_NURR1RXRa_0480: Odyssey Thera (OT) 8-hour HEK293T Protein Complementation Assay for Nurr1/retinoid X receptor (RXR) (AID 2283385; active = hit-call score of the fitted dose curve at least 0.9, where 1 is the maximum). In a few lines:
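8 h compound exposure, HEK293T; Nurr1/RXRα fragment complementation; fluorescence intensity; positive fitting direction vs DMSO baseline.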

Test [12] shares this target. Put plainly: OT_NURR1_NURR1RXRa_1440: Odyssey Thera (OT) 24-hour HEK293T Protein Complementation Assay for Nurr1/retinoid X receptor (RXR) (AID 2283386; active = hit-call score of the fitted dose curve at least 0.9, where 1 is the maximum). In a few lines: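 Interaction of Nurr1 with RXRα brings fused reporter fragments together in human HEK293T cells, restoring a functional reporter. Fluorescence intensity is measured 24 h after chemical treatment, and values are analysed in the positive direction against DMSO.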

Read-out in test [13]: Fatty acid synthase (Homo sapiens) (UniProt P49327)
As to the kind of experiment: LTEA_HepaRG_FASN: Life Technologies and Expression Analysis (LTEA) Assay for Fatty Acid Synthase (FASN) using HepaRG (AID 2283448). As to conditions: mRNA level, 48 h; actives raise or lower the signal. In a few lines:
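FASN expression changes, up or down relative to 0.5% DMSO, were measured by qRT-PCR in human HepaRG cells after 48 h treatment with chemicals at eight concentrations (half-log steps from 100 uM).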

Read-out in test [14]: Cyclin Dependent Kinase Inhibitor 1A (CDKN1A), CDKN1A (gene 1026)
As to the kind of experiment: LTEA_HepaRG_CDKN1A: Life Technologies and Expression Analysis (LTEA) Assay for Cyclin Dependent Kinase Inhibitor 1A (CDKN1A) using HepaRG (AID 2283450). Particulars: mRNA level, 48 h; actives raise or lower the signal. In a few lines:
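Cryopreserved HepaRG cells were plated and cultured 48 h, then switched to serum-free induction medium. Chemicals (eight half-log concentrations, top 100 uM, 0.5% DMSO) were applied for 48 h. Lysates underwent qRT-PCR for CDKN1A with housekeeping normalization.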

Read-out in test [15]: Cyclin D1 (CCND1), CCND1 (gene 595)
Put plainly: LTEA_HepaRG_CCND1: Life Technologies and Expression Analysis (LTEA) Assay for Cyclin D1 (CCND1) using HepaRG (AID 2283451). Particulars: mRNA level, 48 h; actives raise or lower the signal. The gist of the method:
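Human liver HepaRG line; 48 h dosing, 8 conc. ≤100 uM, 0.5% DMSO; TaqMan qRT-PCR mRNA, 3 housekeeping genes; bidirectional curve fit vs DMSO.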

Read-out in test [16]: catalase (CAT), CAT (gene 847)
As to the kind of experiment: LTEA_HepaRG_CAT: Life Technologies and Expression Analysis (LTEA) Assay for catalase (CAT) using HepaRG (AID 2283452).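 For AC50: TaqMan qRT-PCR signal normalized to ACTB GAPDH and POLR2A housekeeping genes.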 Particulars: mRNA level, 48 h; actives raise or lower the signal. In a few lines:
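Expression of CAT was quantified by TaqMan qRT-PCR with ACTB/GAPDH/POLR2A normalization after 48 h chemical exposure of HepaRG. Eight-point half-log series, top 100 uM, in 0.5% DMSO; gain or loss fitted against vehicle.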

Read-out in test [17]: flavin-containing dimethylaniline monooxygenases 3 (FMO3), FMO3 (gene 2328)
As to the kind of experiment: LTEA_HepaRG_FMO3: Life Technologies and Expression Analysis (LTEA) Assay for flavin-containing dimethylaniline monooxygenases 3 (FMO3) using HepaRG (AID 2283453).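 For AC50: differentiated human HepaRG liver cells in serum-free induction medium.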 Particulars: mRNA level, 48 h; actives raise or lower the signal. The gist of the method: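 Differentiated HepaRG cells in serum-free induction medium, exposed 48 h in duplicate to 8 half-log concentrations up to 100 uM in 0.5% DMSO. FMO3 mRNA by qRT-PCR, normalized to ACTB, GAPDH, POLR2A; bidirectional fit vs DMSO.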

Read-out in test [18]: Cytochrome P450 (CYP1A1), CYP1A1 (gene 1543)
Put plainly: LTEA_HepaRG_CYP1A1: Life Technologies and Expression Analysis (LTEA) Assay for Cytochrome P450 (CYP1A1) using HepaRG (AID 2283454). Particulars: mRNA level, 48 h; actives raise or lower the signal. In a few lines:
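Induction of CYP1A1 mRNA in a human hepatic cell line was measured 48 h after dosing, with 1 mM phenobarbital as induction positive control and 0.5% DMSO vehicle as baseline for bidirectional curve fitting.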

Test [19] can be described thus: CEETOX_H295R_ANDR: CeeTox H295R High-throughput Steroidogenesis Assay for Androstenedione (ANDR) (AID 2283436).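 Note: human H295R adrenal cells exposed for 48 h with androstenedione measured in medium.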 Particulars: actives raise or lower the signal. In a few lines:
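Read-out is androstenedione secreted into medium, measured by tandem mass spectrometry after liquid-liquid extraction. Cells were H295R, dosed for 48 h per modified OECD 456; activity fitted in both directions relative to DMSO.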

Inconclusive results are not listed. Calls of active or inactive are those of the source. Rule for the calls, unless noted: active = hit-call score of the fitted dose curve at least 0.9, where 1 is the maximum; inactive = score below 0.9.

Retinoic acid receptor RXR-alpha (Homo sapiens), sequence (P19793 whole entry, looked up, the tested form may be a part): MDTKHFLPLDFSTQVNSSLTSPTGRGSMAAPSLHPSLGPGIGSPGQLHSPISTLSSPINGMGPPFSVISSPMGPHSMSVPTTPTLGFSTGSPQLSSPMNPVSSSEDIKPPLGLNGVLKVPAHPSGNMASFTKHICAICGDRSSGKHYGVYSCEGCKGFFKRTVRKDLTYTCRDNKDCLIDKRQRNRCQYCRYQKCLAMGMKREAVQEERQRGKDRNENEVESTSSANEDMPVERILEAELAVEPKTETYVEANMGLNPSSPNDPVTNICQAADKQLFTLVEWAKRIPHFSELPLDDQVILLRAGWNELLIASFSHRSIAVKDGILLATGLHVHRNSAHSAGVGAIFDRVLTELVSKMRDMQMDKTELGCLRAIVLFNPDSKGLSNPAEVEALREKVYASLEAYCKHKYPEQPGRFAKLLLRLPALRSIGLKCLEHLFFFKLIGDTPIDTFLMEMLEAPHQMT
Peroxisome proliferator-activated receptor gamma (Homo sapiens), sequence (P37231 whole entry, looked up, the tested form may be a part): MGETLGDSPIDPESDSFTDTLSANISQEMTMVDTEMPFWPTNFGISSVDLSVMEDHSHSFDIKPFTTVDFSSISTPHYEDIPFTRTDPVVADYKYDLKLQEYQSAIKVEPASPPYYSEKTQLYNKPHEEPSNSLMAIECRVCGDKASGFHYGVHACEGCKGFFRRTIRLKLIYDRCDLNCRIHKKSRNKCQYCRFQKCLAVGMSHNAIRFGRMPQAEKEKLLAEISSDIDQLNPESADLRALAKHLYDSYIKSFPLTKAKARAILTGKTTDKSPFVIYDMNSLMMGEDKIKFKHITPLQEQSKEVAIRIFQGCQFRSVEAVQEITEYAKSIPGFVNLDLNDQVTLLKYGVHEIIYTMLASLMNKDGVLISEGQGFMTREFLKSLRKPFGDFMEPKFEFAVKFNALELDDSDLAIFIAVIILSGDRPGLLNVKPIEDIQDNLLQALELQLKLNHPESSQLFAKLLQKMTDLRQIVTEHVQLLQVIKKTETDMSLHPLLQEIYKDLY
Fatty acid synthase (Homo sapiens), sequence (P49327 whole entry, looked up): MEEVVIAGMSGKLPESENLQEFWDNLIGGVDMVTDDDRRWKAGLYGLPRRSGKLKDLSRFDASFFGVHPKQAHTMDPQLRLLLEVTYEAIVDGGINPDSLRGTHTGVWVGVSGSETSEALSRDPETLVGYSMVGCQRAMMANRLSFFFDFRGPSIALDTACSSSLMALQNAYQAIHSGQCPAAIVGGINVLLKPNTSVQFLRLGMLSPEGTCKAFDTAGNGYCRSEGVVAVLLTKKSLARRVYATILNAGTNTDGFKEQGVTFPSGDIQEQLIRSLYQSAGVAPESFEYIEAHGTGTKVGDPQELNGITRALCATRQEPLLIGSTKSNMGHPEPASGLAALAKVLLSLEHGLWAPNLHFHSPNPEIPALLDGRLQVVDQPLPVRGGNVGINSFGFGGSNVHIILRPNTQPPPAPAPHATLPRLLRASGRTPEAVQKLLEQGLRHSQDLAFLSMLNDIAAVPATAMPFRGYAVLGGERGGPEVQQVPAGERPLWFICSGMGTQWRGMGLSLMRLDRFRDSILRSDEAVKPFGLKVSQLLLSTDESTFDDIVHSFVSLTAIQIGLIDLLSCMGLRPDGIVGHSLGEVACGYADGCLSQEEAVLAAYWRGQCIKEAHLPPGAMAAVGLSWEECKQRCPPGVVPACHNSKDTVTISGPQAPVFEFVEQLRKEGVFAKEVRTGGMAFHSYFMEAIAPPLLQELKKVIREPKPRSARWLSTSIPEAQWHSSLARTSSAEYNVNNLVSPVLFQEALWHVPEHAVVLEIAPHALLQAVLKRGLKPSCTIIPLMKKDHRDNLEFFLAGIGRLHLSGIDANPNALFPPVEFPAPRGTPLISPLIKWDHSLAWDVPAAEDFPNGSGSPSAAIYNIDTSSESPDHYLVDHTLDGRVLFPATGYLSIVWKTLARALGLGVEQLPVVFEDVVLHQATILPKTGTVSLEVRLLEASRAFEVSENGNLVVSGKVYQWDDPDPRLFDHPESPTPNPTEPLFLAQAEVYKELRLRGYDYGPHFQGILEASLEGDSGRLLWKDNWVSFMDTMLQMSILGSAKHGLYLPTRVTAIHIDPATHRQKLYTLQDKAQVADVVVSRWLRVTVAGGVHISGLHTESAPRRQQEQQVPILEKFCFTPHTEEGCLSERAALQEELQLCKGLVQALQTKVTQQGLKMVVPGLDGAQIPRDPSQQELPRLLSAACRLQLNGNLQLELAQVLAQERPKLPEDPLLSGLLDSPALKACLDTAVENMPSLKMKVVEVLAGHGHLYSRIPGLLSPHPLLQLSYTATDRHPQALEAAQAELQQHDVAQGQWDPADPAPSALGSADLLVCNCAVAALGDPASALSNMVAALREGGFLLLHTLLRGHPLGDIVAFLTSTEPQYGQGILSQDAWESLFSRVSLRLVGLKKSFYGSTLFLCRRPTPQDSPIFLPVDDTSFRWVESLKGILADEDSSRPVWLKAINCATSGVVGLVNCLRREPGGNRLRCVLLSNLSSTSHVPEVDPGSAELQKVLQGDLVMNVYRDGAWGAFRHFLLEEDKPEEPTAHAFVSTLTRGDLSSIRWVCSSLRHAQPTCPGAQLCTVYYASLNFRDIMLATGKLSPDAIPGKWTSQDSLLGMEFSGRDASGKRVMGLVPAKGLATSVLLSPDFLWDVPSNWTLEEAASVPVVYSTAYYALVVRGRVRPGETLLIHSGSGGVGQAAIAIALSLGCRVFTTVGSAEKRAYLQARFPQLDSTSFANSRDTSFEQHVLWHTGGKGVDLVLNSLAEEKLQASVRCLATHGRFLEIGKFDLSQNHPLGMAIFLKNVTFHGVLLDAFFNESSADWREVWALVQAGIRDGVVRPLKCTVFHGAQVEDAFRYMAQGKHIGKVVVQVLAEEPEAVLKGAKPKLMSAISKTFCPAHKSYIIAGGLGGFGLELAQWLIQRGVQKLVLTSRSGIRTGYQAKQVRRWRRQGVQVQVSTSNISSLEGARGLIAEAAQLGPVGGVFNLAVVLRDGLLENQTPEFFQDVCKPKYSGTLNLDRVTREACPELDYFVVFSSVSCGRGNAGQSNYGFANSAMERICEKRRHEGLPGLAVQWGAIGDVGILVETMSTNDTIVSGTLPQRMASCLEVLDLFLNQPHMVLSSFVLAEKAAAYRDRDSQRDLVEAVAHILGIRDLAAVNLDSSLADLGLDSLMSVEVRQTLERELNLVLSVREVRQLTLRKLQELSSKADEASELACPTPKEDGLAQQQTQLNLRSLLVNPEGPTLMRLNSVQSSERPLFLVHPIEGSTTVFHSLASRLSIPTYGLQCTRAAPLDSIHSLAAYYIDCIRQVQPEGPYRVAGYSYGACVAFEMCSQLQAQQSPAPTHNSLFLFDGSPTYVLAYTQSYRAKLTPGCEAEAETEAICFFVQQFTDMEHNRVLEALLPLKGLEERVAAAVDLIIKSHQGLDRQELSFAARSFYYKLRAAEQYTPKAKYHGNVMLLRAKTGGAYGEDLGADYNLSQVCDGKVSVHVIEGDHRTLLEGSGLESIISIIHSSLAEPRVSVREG

For `Clc1ccc(Nc2nnc(Cc3ccncc3)c3ccccc23)cc1`, the call in [1], in [2], in test [5] and in test [8] was inactive. For the same compound, the AC50 – broadly, the concentration at which the activity in the assay is half-maximal – in [3] is 2.38 µM (active); in [4], 3.2 µM (active); in test [6], 2.39 µM (active); in test [7], 4.2 µM (active).

For `CC(C)(C)c1ccc(O)c(O)c1`, the compound was classed as inactive in [1], in [2], in [3] and in test [5]. The values for the concentration at half-maximal activity (AC50) in test [4] and in test [8] were 50 µM (active) and 32.3 µM (active), respectively.

`CCCCc1ccc2ccccc2c1S(=O)(=O)O`: the result in test [9] and in test [10] was inactive.

As to `CCCCCCCCCCCCCCC`, the compound was classed as inactive in test [11], in [12], in [13], in [14], in [15] and in [16]. Further, the compound was classed as inactive in test [17]. For the same compound, the half-maximal activity concentration (AC50) in test [18] is 50 µM (active).

`NCCN`: the outcome in test [12], in [9] and in test [10] was inactive.

For `O=C(NCc1ncc(C(F)(F)F)cc1Cl)c1c(Cl)cccc1Cl`, the result in test [1], in test [19], in test [3], in test [4], in test [5] and in test [6] was inactive. For the same compound, the result in [7] was inactive. The AC50 in test [2] is 7.42 µM (active); in test [8], 7.48 µM (active).

For `c1cc[nH]c1`, the compound was classed as inactive in test [1], in test [2], in test [19], in [3], in test [4] and in [5]. Besides, in [8], the call was inactive.

Turning to `O=C(O)C(=O)O`, the compound was called inactive in [9] and in [10].

With `N=C(N)c1ccc(OCCCCCOc2ccc(C(=N)N)cc2)cc1`, the compound was classed as inactive in test [11], in [9], in test [10], in [15] and in test [18]. Moreover, the AC50 is 10.1 µM (active) in test [14], 6.7 µM (active) in test [16] and 6.68 µM (active) in test [17].

On to `CCCCC(CC)C(=O)O` (stereo not given), for which the result in [12], in [9], in test [10], in test [13], in [14] and in test [15] was inactive. For the same compound, the compound was called inactive in [16]. Further, the AC50 in test [18] was 50 µM (active).

As to `Cc1cccc2c1ccc1ccccc12`, the outcome in test [1], in [2], in [19], in test [3], in [4] and in test [5] was inactive. Besides, the result in test [6], in test [7] and in test [8] was inactive.

Regarding `CC(=O)Nc1ccc(O)cc1`, the compound was called inactive in test [12], in test [9], in test [10], in [13], in test [14] and in test [15]. In addition, the result in test [16] and in test [17] was inactive. The AC50 in [18] was 50 µM (active).

For the compound `COc1cccc(O)c1`, the compound was classed as inactive in [1], in [2], in test [3], in [4], in [5] and in test [8].
